According to PMC7862700, “An all-to-all approach to the identification of sequence-specific readers for epigenetic DNA modifications on cytosine”:

Legend:
Assay in all cases: DAPPL (digital affinity profiling via proximity ligation, sequencing); 10 mM Tris-HCl pH 7.5, 50 mM NaCl, 1 mM DTT, 4% glycerol, room temperature, 30 min; GST-TFs on glutathione beads, 16-mer random dsDNA library, 0.1% formaldehyde crosslink after washing; high values mean tight binding
FLI1 = biological target: T1, FLI1 (Homo sapiens, UniProt Q01543 1-452); conditions: protein: recombinant; tags: N-terminal GST; dsDNA, one strand shown
T1 sequence: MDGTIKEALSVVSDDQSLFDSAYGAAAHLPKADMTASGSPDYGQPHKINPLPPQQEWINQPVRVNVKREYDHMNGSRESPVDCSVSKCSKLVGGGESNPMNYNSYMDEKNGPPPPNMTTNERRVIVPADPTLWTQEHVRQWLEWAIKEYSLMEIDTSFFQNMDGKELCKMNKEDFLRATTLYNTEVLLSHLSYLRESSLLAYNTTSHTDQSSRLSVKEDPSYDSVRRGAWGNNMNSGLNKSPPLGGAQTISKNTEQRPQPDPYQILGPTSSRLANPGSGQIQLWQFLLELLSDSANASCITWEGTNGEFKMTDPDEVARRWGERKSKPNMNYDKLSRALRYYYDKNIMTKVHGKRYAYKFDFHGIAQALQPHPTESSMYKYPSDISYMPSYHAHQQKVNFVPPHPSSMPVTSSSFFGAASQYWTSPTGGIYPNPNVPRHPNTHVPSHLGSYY
Procedure, shortened: (§1)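 Human transcription factors were made in yeast as GST fusions, captured on glutathione beads and barcoded with DNA. With a tag-only sample included, the pool was incubated with 200 nmole of a random double-stranded 16-mer DNA library in Tris/NaCl/DTT/glycerol buffer at room temperature for 30 min, then crosslinked with 0.1% formaldehyde after washing, ligated by proximity, amplified and sequenced. For binding signal, each hexamer's read frequency for a factor is divided by its frequency for the tag-only sample.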

ELK1 = biological target: T2, ELK1 (Homo sapiens, UniProt P19419 1-428); conditions: protein: recombinant; tags: N-terminal GST; dsDNA, one strand shown
T2 sequence: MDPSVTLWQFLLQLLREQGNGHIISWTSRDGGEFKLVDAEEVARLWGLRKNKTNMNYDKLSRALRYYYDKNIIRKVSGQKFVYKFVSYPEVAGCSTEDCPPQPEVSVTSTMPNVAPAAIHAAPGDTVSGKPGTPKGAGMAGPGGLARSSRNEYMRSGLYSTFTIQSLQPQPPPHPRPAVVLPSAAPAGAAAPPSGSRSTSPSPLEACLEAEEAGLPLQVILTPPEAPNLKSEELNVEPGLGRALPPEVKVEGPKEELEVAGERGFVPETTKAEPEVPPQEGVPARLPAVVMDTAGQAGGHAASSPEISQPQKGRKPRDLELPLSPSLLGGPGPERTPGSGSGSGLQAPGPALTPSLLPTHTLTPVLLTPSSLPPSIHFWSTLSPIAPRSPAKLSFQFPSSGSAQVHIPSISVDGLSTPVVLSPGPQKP
Procedure, shortened: as §1

GABPA = biological target: T3, GABPA (Homo sapiens, UniProt Q06546 1-454); conditions: protein: recombinant; tags: N-terminal GST; dsDNA, one strand shown
T3 sequence: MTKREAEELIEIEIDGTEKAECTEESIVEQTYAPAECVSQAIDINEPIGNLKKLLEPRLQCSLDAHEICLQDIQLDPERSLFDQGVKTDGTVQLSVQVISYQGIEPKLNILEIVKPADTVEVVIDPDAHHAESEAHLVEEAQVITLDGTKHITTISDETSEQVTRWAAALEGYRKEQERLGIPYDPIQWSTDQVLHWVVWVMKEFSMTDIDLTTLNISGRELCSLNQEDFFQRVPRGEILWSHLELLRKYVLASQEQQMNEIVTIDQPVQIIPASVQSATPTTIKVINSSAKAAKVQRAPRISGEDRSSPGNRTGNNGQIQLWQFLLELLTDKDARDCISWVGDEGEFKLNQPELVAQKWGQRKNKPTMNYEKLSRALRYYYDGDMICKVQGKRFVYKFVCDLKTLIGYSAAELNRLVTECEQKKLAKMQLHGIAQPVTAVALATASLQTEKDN
Procedure, shortened: as §1

ERG = biological target: T4, ERG (Homo sapiens, UniProt P11308 1-479); conditions: protein: recombinant; tags: N-terminal GST; dsDNA, one strand shown
T4 sequence: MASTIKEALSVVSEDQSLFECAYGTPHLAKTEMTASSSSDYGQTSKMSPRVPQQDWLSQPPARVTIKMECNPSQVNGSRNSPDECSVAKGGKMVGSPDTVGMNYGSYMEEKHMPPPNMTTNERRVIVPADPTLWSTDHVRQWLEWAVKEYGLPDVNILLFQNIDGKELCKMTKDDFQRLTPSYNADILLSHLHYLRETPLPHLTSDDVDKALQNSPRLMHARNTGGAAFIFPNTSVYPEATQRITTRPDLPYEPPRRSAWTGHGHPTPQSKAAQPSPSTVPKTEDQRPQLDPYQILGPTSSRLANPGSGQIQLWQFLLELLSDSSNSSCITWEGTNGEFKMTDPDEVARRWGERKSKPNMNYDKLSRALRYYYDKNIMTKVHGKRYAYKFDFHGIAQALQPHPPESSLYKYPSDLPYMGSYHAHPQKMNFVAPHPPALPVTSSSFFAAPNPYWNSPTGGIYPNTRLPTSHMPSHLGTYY
Procedure, shortened: as §1

ELF1 = ELF1 (Homo sapiens, UniProt P32519 1-619); conditions: protein: recombinant; tags: N-terminal GST; dsDNA, one strand shown
Procedure, shortened: as §1

EHF = biological target: T5, EHF (Homo sapiens, UniProt Q9NZC4 1-300); conditions: protein: recombinant; tags: N-terminal GST; dsDNA, one strand shown
T5 sequence: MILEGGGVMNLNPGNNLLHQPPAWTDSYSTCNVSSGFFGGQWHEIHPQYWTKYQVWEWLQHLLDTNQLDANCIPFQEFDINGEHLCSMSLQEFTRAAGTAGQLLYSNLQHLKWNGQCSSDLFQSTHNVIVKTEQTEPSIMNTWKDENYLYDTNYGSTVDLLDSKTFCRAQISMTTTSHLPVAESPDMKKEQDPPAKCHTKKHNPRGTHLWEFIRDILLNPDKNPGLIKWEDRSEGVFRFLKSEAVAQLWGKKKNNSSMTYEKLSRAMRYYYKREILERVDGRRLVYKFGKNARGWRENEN
Procedure, shortened: as §1

SPI1 = SPI1 (Homo sapiens, UniProt P17947 1-270); conditions: protein: recombinant; tags: N-terminal GST; dsDNA, one strand shown
Procedure, shortened: as §1

SPIB = SPIB (Homo sapiens, UniProt Q01892 1-262); conditions: protein: recombinant; tags: N-terminal GST; dsDNA, one strand shown
Procedure, shortened: as §1

ELK3 = biological target: T6, ELK3 (Homo sapiens, UniProt P41970 1-407); conditions: protein: recombinant; tags: N-terminal GST; dsDNA, one strand shown
T6 sequence: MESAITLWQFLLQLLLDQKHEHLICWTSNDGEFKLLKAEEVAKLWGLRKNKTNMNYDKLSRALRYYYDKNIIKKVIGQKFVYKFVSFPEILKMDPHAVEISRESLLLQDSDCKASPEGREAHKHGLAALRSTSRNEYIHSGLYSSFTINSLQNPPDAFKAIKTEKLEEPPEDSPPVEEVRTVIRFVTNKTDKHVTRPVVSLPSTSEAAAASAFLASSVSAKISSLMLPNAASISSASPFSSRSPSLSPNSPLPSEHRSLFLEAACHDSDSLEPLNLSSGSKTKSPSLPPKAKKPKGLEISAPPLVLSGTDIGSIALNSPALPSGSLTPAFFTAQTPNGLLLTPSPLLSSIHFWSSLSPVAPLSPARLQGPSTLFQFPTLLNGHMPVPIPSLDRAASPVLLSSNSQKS
Procedure, shortened: as §1

FEV = biological target: T7, FEV (Homo sapiens, UniProt Q99581 1-238); conditions: protein: recombinant; tags: N-terminal GST; dsDNA, one strand shown
T7 sequence: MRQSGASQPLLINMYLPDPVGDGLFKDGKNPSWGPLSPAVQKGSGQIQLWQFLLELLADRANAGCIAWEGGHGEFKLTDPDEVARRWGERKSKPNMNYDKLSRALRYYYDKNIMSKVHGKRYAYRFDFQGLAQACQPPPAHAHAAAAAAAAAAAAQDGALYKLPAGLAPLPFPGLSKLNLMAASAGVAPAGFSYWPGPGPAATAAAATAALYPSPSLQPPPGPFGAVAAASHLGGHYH
Procedure, shortened: as §1

ETV5 = ETV5 (Homo sapiens, UniProt P41161 1-510); conditions: protein: recombinant; tags: N-terminal GST; dsDNA, one strand shown
Procedure, shortened: as §1

HSF1 = HSF1 (Homo sapiens, UniProt Q00613 1-529); conditions: protein: recombinant; tags: N-terminal GST; chain copies: 3; dsDNA, one strand shown
Procedure, shortened: as §1

SPIC = biological target: T8, SPIC (Homo sapiens, UniProt Q8N5J4 1-248); conditions: protein: recombinant; tags: N-terminal GST; dsDNA, one strand shown
T8 sequence: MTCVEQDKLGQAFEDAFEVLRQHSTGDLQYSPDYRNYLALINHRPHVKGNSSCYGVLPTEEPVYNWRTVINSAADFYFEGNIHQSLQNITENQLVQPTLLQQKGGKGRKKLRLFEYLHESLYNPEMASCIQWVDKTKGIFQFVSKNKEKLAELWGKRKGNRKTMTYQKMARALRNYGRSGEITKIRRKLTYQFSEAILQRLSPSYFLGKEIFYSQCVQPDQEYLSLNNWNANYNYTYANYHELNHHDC
Procedure, shortened: as §1

ELF4 = ELF4 (Homo sapiens, UniProt Q99607 1-663); conditions: protein: recombinant; tags: N-terminal GST; dsDNA, one strand shown
Procedure, shortened: as §1

ELK4 = biological target: T9, ELK4 (Homo sapiens, UniProt P28324-2 1-405); conditions: protein: recombinant; tags: N-terminal GST; dsDNA, one strand shown
T9 sequence: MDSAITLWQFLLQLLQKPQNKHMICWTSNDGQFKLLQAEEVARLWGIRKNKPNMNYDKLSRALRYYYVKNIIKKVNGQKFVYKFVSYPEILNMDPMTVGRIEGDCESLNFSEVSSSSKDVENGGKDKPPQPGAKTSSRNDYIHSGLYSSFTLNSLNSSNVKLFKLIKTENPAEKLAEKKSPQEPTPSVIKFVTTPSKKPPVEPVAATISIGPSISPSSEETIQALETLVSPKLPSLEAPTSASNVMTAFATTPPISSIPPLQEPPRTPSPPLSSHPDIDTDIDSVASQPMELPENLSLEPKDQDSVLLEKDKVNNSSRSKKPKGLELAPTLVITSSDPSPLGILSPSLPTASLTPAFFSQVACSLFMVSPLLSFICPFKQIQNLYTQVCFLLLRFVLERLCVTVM
Procedure, shortened: as §1

ETV2 = biological target: T10, ETV2 (Homo sapiens, UniProt O00321 1-342); conditions: protein: recombinant; tags: N-terminal GST; dsDNA, one strand shown
T10 sequence: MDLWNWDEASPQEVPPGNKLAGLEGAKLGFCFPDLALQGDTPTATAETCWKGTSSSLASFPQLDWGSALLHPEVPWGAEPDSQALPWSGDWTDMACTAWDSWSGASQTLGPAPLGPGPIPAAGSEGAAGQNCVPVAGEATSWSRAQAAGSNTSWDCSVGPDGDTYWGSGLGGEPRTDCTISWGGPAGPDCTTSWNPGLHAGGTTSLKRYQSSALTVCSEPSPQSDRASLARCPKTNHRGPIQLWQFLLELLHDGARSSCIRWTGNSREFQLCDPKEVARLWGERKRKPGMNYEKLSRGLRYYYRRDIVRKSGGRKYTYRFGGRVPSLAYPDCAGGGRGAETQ
Procedure, shortened: as §1

ELF3 = biological target: T11, ELF3 (Homo sapiens, UniProt P78545 1-371); conditions: protein: recombinant; tags: N-terminal GST; dsDNA, one strand shown
T11 sequence: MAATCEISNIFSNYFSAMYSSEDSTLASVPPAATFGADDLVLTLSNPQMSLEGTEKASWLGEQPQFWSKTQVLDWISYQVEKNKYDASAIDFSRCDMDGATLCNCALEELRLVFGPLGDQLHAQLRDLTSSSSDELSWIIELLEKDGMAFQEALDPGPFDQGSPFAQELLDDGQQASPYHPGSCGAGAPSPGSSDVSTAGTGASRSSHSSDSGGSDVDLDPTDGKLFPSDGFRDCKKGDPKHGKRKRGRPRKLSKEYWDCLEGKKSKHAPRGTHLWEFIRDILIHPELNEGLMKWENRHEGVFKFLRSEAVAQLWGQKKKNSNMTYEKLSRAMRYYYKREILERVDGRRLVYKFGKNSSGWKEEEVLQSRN
Procedure, shortened: as §1

CRX = CRX (Homo sapiens, UniProt O43186 1-299); conditions: protein: recombinant; tags: N-terminal GST; dsDNA, one strand shown
Procedure, shortened: as §1

ETV1 = ETV1 (Homo sapiens, UniProt P50549 1-477); conditions: protein: recombinant; tags: N-terminal GST; dsDNA, one strand shown
Procedure, shortened: as §1

Chain of ETV5 (P41161 whole entry): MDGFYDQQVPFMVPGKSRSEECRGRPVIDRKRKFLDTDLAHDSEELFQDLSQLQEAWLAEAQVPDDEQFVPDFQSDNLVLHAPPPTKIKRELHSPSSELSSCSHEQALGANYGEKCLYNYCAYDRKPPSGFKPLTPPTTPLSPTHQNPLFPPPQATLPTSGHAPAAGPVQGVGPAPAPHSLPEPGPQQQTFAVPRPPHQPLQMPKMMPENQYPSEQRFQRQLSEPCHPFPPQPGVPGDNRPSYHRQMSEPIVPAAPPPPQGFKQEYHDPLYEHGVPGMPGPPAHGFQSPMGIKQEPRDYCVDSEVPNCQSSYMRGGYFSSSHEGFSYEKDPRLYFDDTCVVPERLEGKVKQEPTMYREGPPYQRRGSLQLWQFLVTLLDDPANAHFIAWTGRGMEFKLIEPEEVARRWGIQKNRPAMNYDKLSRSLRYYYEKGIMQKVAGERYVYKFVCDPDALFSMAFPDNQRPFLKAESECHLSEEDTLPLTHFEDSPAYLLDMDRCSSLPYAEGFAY
Chain of ELF4 (Q99607 whole entry): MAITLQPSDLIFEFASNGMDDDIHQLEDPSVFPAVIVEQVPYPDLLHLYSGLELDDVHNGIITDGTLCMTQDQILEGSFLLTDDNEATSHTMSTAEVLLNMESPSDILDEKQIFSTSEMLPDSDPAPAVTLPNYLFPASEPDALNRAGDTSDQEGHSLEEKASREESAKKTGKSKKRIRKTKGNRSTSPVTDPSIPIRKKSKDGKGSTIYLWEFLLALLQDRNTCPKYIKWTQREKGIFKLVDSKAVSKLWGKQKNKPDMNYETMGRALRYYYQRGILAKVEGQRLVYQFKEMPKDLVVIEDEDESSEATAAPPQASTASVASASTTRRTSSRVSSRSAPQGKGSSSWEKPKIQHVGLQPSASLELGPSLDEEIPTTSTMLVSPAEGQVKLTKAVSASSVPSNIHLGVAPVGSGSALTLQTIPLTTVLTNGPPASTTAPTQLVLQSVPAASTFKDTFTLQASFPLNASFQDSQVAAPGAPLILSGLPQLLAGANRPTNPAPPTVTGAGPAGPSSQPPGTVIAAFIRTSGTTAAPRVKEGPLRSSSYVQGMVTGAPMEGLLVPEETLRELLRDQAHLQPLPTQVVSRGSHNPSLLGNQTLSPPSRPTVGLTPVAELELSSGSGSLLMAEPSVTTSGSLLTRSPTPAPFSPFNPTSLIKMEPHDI
Chain of HSF1 (Q00613 whole entry): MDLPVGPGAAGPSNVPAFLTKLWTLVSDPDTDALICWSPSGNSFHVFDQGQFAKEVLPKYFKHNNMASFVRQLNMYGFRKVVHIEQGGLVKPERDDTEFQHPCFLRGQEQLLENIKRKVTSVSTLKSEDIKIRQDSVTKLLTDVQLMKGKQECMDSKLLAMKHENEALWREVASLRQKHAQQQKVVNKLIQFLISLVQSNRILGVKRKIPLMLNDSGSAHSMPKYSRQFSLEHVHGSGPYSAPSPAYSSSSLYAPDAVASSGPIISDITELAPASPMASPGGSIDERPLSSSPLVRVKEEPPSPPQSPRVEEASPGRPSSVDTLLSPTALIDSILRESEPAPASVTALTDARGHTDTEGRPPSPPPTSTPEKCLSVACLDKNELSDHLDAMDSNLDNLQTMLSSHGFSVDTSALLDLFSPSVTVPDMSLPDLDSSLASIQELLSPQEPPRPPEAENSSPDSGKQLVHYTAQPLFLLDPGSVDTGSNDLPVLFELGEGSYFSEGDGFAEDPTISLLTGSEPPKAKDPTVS
Chain of CRX (O43186 whole entry): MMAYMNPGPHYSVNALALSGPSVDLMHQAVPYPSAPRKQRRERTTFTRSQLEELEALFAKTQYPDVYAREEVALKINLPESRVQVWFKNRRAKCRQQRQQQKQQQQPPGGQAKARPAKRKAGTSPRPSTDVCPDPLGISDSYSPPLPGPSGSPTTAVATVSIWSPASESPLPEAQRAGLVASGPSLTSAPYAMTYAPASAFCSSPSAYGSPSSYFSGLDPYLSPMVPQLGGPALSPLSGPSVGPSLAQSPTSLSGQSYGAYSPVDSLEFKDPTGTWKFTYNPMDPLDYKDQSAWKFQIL
Chain of SPIB (Q01892 whole entry): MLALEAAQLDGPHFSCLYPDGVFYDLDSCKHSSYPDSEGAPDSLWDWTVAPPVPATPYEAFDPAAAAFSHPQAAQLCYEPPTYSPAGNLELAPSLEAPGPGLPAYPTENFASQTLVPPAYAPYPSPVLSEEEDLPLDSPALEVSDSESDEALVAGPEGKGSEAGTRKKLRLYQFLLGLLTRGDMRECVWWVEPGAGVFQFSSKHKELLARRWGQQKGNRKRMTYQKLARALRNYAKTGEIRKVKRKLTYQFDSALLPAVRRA
Chain of ELF1 (P32519 whole entry): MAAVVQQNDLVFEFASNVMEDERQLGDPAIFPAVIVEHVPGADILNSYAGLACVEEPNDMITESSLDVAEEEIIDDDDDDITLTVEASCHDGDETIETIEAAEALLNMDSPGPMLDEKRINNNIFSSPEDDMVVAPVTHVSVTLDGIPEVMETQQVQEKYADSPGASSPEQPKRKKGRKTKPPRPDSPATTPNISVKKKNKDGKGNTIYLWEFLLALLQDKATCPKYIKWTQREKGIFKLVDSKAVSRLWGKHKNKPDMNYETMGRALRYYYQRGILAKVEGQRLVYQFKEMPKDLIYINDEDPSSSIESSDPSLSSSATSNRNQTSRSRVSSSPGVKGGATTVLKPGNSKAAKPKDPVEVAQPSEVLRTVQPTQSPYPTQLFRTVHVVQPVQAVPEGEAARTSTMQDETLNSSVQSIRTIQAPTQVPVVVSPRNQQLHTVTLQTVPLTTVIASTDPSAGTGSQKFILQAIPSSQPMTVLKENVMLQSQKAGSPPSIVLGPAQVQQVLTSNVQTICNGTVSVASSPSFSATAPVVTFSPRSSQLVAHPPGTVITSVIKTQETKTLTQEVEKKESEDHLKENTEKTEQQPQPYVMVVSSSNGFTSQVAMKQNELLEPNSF
Chain of ETV1 (P50549 whole entry): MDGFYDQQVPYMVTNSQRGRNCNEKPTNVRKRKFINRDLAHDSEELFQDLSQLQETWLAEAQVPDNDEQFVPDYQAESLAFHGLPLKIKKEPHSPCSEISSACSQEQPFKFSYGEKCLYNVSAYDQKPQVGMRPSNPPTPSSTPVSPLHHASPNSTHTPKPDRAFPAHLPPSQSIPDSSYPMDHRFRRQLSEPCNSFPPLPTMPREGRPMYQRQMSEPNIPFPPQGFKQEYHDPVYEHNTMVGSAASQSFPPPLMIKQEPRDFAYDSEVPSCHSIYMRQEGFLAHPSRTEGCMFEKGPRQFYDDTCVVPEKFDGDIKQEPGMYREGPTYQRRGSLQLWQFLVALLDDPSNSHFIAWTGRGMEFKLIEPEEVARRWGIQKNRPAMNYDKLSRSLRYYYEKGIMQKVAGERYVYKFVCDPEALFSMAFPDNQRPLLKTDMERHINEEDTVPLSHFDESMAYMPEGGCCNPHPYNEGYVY

TTATAG
binding signal (FLI1): 1.13 fold enrichment (6-mer frequency, TF over GST control) | binding signal (ELK1): 1.09 fold enrichment (6-mer frequency, TF over GST control) | binding signal (GABPA): 1.22 fold enrichment (6-mer frequency, TF over GST control) | binding signal (ERG): 1.04 fold enrichment (6-mer frequency, TF over GST control) | binding signal (ELF1): 1.2 fold enrichment (6-mer frequency, TF over GST control) | binding signal (EHF): 1.25 fold enrichment (6-mer frequency, TF over GST control) | binding signal (SPI1): 1.2 fold enrichment (6-mer frequency, TF over GST control) | binding signal (SPIB): 1.2 fold enrichment (6-mer frequency, TF over GST control) | binding signal (ELK3): 1.03 fold enrichment (6-mer frequency, TF over GST control) | binding signal (FEV): 1.17 fold enrichment (6-mer frequency, TF over GST control) | binding signal (ETV5): 1.29 fold enrichment (6-mer frequency, TF over GST control) | binding signal (HSF1): 1.8 fold enrichment (6-mer frequency, TF over GST control) | binding signal (SPIC): 1.38 fold enrichment (6-mer frequency, TF over GST control) | binding signal (ELF4): 1.13 fold enrichment (6-mer frequency, TF over GST control) | binding signal (ELK4): 1.24 fold enrichment (6-mer frequency, TF over GST control) | binding signal (ETV2): 1.07 fold enrichment (6-mer frequency, TF over GST control) | binding signal (ELF3): 1.27 fold enrichment (6-mer frequency, TF over GST control) | binding signal (CRX): 2.46 fold enrichment (6-mer frequency, TF over GST control) | binding signal (ETV1): 1.18 fold enrichment (6-mer frequency, TF over GST control)
